A selection: hits, their analogues and other compounds. The true share with any hit is near 0.31%.
TRPML1 inh: qHTS for Inhibitors of the Human Mucolipin Transient Receptor Potential 1 (TRPML1); Mucolipin-1 (Homo sapiens), Q9GZU1; TRPML1-inducible cells, Ca2+ dye fluorescence, FDSS; stronger effect = lower value; inhibition of EC80 agonist-evoked calcium signal; activity change, negative = inhibition, % (test concentration not listed); 0.02% of 390,000 active; AID 624415, 2012; in the data active = activity change below about -50%; inconclusive = between about -30% and that limit;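 also: stimulus is agonist 54-4 at its EC80 concentration; % is scaled to controls: 0 for no effect and ±100 for the full control effect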
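Calcium fluorescence in TRPML1-DL cells induced overnight with Tet: a 110 s read after compound pin addition, then a 110 s antagonist read after challenge with 54-4 at 4 uM final (EC80).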
TRPV1 ag: HTS Assay for Compounds that Act as Agonists of the Vanilloid Receptor 1 | activation, % at 8.33 µM | AID 540275, 2011 | TRPV1-expressing cells, Fluo-8 calcium influx, agonist mode | 0.19% of 320,000 active | Transient receptor potential cation channel subfamily V member 1 (Homo sapiens), Q8NER1; in the data active = activation above about 80%; inconclusive = between about 30% and that limit; also: 0% is about no effect
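Fluo-8 calcium influx in TRPV1-expressing cells, kinetic read (ex 480/em 520 nm). Compound added and read 3 min for agonist activity, followed by capsaicin at EC20 final and 2 min further read for enhancement.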
TRPML1 agonist: qHTS for Agonists of the Human Mucolipin Transient Receptor Potential 1 (TRPML1). AID 624414, 2012. TRPML1-expressing cells, Ca2+ dye fluorescence, FDSS. 0.12% of 410,000 active. activation, % (test concentration not listed); in the data active = activation above about 50%; inconclusive = mostly about 30% to 49%; also: 0% is about no effect
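Agonist activity was taken from a 110 s kinetic Ca2+ dye read on the FDSS after pinning compounds onto TRPML1-DL cells. The cells were seeded at 1,500/well with Tet inducer, incubated about 16 h, then dye-loaded at room temperature.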
TRPV1 PAM: HTS Assay for Compounds that Act as Potentiators of the Vanilloid Receptor 1; potentiation, % at 8.33 µM; TRPV1-expressing cells, Fluo-8 calcium influx, capsaicin EC20 potentiation; 0.02% of 320,000 active; Transient receptor potential cation channel subfamily V member 1 (Homo sapiens), Q8NER1; in the data active = potentiation above about 80%; inconclusive = between about 30% and that limit; also: 0% is about no effect
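TRPV1-expressing cells were cultured overnight at 35.5C and loaded with Fluo-8 calcium dye for 40 to 90 min at room temperature. After a 10 s baseline, compound was added and calcium influx was read kinetically for 3 min (ex 480/em 520 nm).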
* marks the source's active call; other numbers are inactive results; u = inconclusive; x = no result shown.

SMILES	TRPML1 inh	TRPV1 ag	TRPML1 agonist	TRPV1 PAM
COc1ccc(N(C)S(=O)(=O)c2ccc(C)cc2)c([N+](=O)[O-])c1	14.0	15.3	2.9	-4.5
Cc1cc(NC(=O)CSc2nc(Cc3ccc(O)cc3)c(C)[nH]2)no1	-54.4*	-12.9	0.8	7.1
CCN(CC)c1ccc(/C=C/C(=O)C2C(=O)C=C(C)OC2=O)cc1 (centres undefined)	-12.1	93.5*	127.3*	12.0
CC(=O)c1ccc(NC(=O)N2CCN(c3ccc(C)cc3)C(C)C2)cc1 (centres undefined)	18.1	84.3*	0.3	2.4
CCOCCCn1c(SCC(=O)Nc2ccccc2OC)nc2c(oc3ccccc32)c1=O	2.0	x	0.3	x
COc1ccccc1-n1c(/C=C/c2c(C)n(C)c3ccccc23)nc2ccccc2c1=O	12.3	x	6.9	x
CC(=O)c1ccc(N2CCN(C(=O)Nc3ccc(C)cc3)CC2)cc1	-23.8	93.5*	2.4	0.0
C=CCOc1c(Br)cc(CNc2ccc3[nH]c(=O)[nH]c3c2)cc1OCC	11.1	86.8*	-0.3	-1.2
Cc1[nH]c(SCC(=O)Nc2cc(C(N)=O)cc(C(N)=O)c2)nc1Cc1ccccc1	-17.5	x	-1.1	x
Cc1cccc(C)c1NC(=O)c1ccc(-c2ccc(Cl)cc2Cl)o1	63.7	-1.7	3.4	4.9
CC(NC(=S)Nc1ccccc1Cl)C(c1ccccc1)N1CCOCC1 (centres undefined)	-7.3	22.1	79.9*	-9.5
COc1cc(/C=C(\C#N)c2nc3ccccc3n2C)cc(OC)c1O	-21.9	25.2	59.5*	u
COc1cccc(Nc2ncnc3c2cnn3-c2cccc(C)c2)c1	10.4	23.4	0.1	-23.6
Cc1ccc2nc(NC(=O)CS(=O)(=O)Cc3ccccc3)sc2c1	-10.9	84.6*	0.9	-0.1
Cc1[nH]c2ccccc2c1C(=O)C(=O)NC1CC1	5.4	81.8*	0.4	-3.3
NS(=O)(=O)c1ccc(NC(=O)c2ccc(-c3ccccc3)cc2)cc1	0.5	-1.8	0.9	12.0
CN(C)c1ccc(/C=C/N2C=CCc3c2ccc2ccccc32)cc1	x	x	0.9	x
CCN(CC)c1ccc(C=C2C(=O)OC(c3ccccc3)OC2=O)cc1 (centres undefined)	-5.6	-2.5	0.0	3.3
Cc1ccc(CC#N)c(-c2c(CC#N)ccc(C)c2C)c1C	-16.0	x	78.5*	x
O=C1N=C(N2CCCCC2)S/C1=C\c1ccc(Br)cc1	1.4	86.6*	0.3	6.5
O=C(Nc1ccc(N2CCCC2)cc1)c1ccc([N+](=O)[O-])cc1Cl	-8.6	8.6	0.3	-2.0
CC(C)(C)c1ccc(/C=C/C(=O)N2CCCCC2)cc1	-9.1	93.6*	1.2	-19.6
CSC1=NSC2=NC(=O)/C(=C\c3cccs3)C(=N)N12	-9.4	0.6	-0.1	5.5
COc1ccc(C2/C=C\CN(C(=O)C3CCCCC3)C(Cc3ccccc3)C(=O)N2Cc2ccc(F)cc2)cc1 (centres undefined)	38.3	x	1.9	x
CC(C)(C)n1ncc2c(=O)n(Cc3ccc(Cl)cc3F)cnc21	1.3	x	1.7	x
SMILES	TRPML1 inh	TRPV1 ag	TRPML1 agonist	TRPV1 PAM
CCOC(=O)c1cc(-c2cccs2)nc2c1c(C)nn2-c1ccccn1	11.9	u	0.6	-4.0
CCC(Cn1nnc2ccccc2c1=O)NC(=O)Nc1ccc(C)c(C)c1 (centres undefined)	-69.1*	x	0.0	x
CC(C)(C)n1ncc2c(=O)n(Cc3ccc(SC(=O)O)cc3Cl)cnc21	0.8	x	0.8	x
COc1ccc2nc(N3CCCCC3)c(C#N)cc2c1	-11.6	-0.7	61.9*	6.8
O=c1cc(-c2ccccc2)oc2cc(O)ccc12	4.5	x	1.6	x
COC(=O)CCCC1=CC2=CC(=O)C(C)(OC(=O)c3cccs3)C(=O)C2=CN1CCc1ccccn1 (centres undefined)	-3.6	-0.1	0.4	u
Cc1sc2ncnc(OCC(=O)N3CC(=O)Nc4ccccc43)c2c1C	-1.6	-2.0	-0.1	95.9*
CSC1=NSC2=NC(=O)/C(=C/c3coc4ccc(O)cc4c3=O)C(=N)N12	4.5	22.4	66.8*	7.9
Cc1nc(N2CCN(c3ccccn3)CC2)c2c(C)c(C(=O)Nc3ccc(Br)cc3C)sc2n1	1.3	-2.3	55.5*	10.8
COc1cccc(/C=N/n2c(SC)nnc2-c2ccccc2)c1O	48.3	88.6*	1.4	-17.5
CC(=O)c1ccc(N2CCN(c3ncnc4onc(C)c34)CC2)cc1	-5.4	x	0.2	x
Cc1ccc(NC(=O)C2CCCN(c3ncnc4onc(C)c34)C2)cc1Cl (centres undefined)	-9.2	x	0.1	x
O=[N+]([O-])c1ccc(/C=C2\C=Cc3ccccc32)cc1	x	x	-0.6	x
CCC(C)Sc1cccc(-c2nc3ccc(Cl)cn3c2NCc2ccccc2)c1 (centres undefined)	70.1	87.4*	0.3	26.7
O=C(COc1ccccc1C(=O)Nc1cccc([N+](=O)[O-])c1)Nc1ccc(Br)cc1	x	x	-0.1	x
CCOc1ccc(C2c3cc(OC)c(OC)cc3CC(=O)N2c2ccccc2)cc1 (centres undefined)	-50.7*	-3.6	0.0	7.7
Cn1nc(-c2ccccc2)c(N2CCCCC2)cc1=O	25.5	u	2.3	-19.5
CCOC(=O)c1cn(Cc2ccccc2)c(C(=O)OC(C)(C)C)c1O	-5.5	x	60.5*	x
Cc1nc(N2CCCCC2)c2c(C)c(C(=O)Nc3cccc(C(F)(F)F)c3)sc2n1	20.4	-15.1	0.8	26.0
Cn1ccc2c(N3CCCC3)cc3c(c21)C1CCC3C1 (centres undefined)	-0.2	x	-0.4	x
Cc1ccccc1OCC(=O)Nc1cc(C)c(O)c(-c2nc3ccccc3o2)c1	x	x	0.4	x
Cc1cc2c(NC(=O)Nc3ccc(C(F)(F)F)cc3)cccc2nn1	18.5	81.9*	0.4	-2.8
CS(=O)(=O)c1ccc(C(=O)Nc2ccc(N3CCCCC3)cc2)c(Cl)c1	18.6	83.4*	2.0	-5.2
Cc1cc(N2CCCC2)c(F)cc1/C=C\[N+](=O)[O-]	-3.2	-5.9	51.5*	28.1
CCc1ccc(Nc2nnc(SC3CCOC3=O)s2)cc1 (centres undefined)	14.5	82.3*	0.2	1.8
SMILES	TRPML1 inh	TRPV1 ag	TRPML1 agonist	TRPV1 PAM
N#CC1=C(N)OC2=C(CC/C2=C\c2ccccc2)C1c1ccccc1 (centres undefined)	-8.3	2.7	55.3*	-7.1
CCOc1cc2c(cc1OCC)C(c1ccc(OC)cc1)N(c1ccccc1)C(=O)C2 (centres undefined)	-7.0	6.7	0.7	-2.3
CC(C)(C)C(=O)NC(=S)NNC(=O)c1ccc(Cl)cc1Cl	19.3	u	65.9*	-11.6
O=C(c1ccc(C(F)(F)F)cc1)C1CCCN(C(=O)CCc2ccncc2)C1 (centres undefined)	1.0	87.4*	-0.1	-14.3
O=C(Nc1ccc2c(c1)CCC2)c1cc(F)cc(F)c1	-11.4	u	1.1	-3.3
COc1ccc(OC)c2c1CCC1(C2)NC(=O)NC1=O (centres undefined)	x	x	-0.7	x
